Compound activity: PubChem BioAssay, National Center for Advancing Translational Sciences (NCATS)
HCV inhibitor: blocks hepatitis C virus. AID 651820. 3.4% of 340,000 active. Huh7.5.1 HCVcc-Cre infection, luciferase reporter, 44 h. Potency, µM (doses to about 41.8 µM), inactives show top-dose activity change, negative = inhibition, usual class: inhibitors; further: potency means the concentration at half of the fitted maximal effect
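Infectious HCVcc-Cre (~0.5 moi) was added to cells just after compound, with cells seeded 4 h earlier at 1,000 per well. Luciferase activity after 44 h culture reported infection; substrate was incubated 15 min at room temperature before reading.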
FMDV inh: foot and mouth disease virus antiviral activity; 1.2% of 410,000 active; Potency, µM (titrated, usually from 57.9 µM), inactives show top-dose activity change, negative = inhibition, actives largely listed as inhibitors; FMDV antiviral cell-based qHTS; calls by dose curve; tested in HEK293T cells; further: read-out not given here; potency means the concentration at half of the fitted maximal effect; nearly all actives have a fitted effect of over 45% in size
HCMV antiviral: inhibitors of human cytomegalovirus | 4.5% of 410,000 active | HFF cells, HCMV-luciferase reporter, 72 h; active compounds read low | activity change, negative = inhibition, % at 57.5 µM; in the data active means activity change below about -60%; inconclusive means no clear call, values can overlap the other calls; inactive means above about -39%
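Compounds were evaluated in HFFs infected with an HCMV luciferase reporter virus (MOI 1 PFU/cell). Luciferase in lysates collected 72 h post infection served as the replication measure.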
Marburg entry inh: blocks Marburg virus binding to or entry into cells | AID 540276 | Potency, µM (top dose mostly 37.8 µM), for the others: top-dose activity change, negative = inhibition, hits mostly inhibitors | Marburg virus pseudotyped entry inhibition, cell reporter | 1.8% of 300,000 active; calls by dose curve; tested in HEK293 cells; further: potency means the concentration at half of the fitted maximal effect
Giardia FBPA inh: inhibitors of Giardia lamblia fructose-1,6-bisphosphate aldolase; A8B2U2; purified Giardia FBPA; Potency, µM (titrated, usually from 59.6 µM), for inactives: top-dose activity, negative = inhibition, most hits filed as inhibitors; 0.71% of 290,000 active; further: potency means the concentration at half of the fitted maximal effect; nearly all actives have a fitted effect of over 55% in size
Target sequence (A8B2U2 whole entry, looked up): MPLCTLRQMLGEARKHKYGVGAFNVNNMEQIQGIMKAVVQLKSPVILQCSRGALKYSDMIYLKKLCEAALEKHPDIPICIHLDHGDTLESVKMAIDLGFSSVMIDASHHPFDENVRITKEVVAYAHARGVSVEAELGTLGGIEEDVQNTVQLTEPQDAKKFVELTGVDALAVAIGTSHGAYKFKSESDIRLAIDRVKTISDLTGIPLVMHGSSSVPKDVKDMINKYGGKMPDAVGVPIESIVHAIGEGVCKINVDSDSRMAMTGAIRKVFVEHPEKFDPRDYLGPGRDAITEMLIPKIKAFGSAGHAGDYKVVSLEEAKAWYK
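40 nM FBPA preincubated 10 min at RT with compound (up to 57.5 uM final), then substrate plus GAPDH/TPI/NAD/arsenate coupling and diaphorase/resazurin added. Fluorescence read after 20 min at RT, 525/598 nm.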
Lassa entry inh: blocks Lassa virus binding to or entry into cells | 1.2% of 300,000 active | Lassa virus pseudotype entry inhibition, cell reporter | Potency, µM (series often up to 37.9 µM), without a hit: at the highest dose activity change, negative = inhibition, hits mostly inhibitors; calls by dose curve; tested in HEK293 cells; further: potency means the concentration at half of the fitted maximal effect; nearly all actives have a fitted effect of over 50% in size
The depositor's hits bear a star; u = inconclusive; x = not tested or not shown; [ ] = another dose, or the depositor's remark. Most compounds without a hit are left out; they make up all but 8.3% or so of the library. Unless noted, the call rests on the fitted dose curve; in most records, active means well fitted curve in the direction sought with a large enough effect; inconclusive means small, poorly fitted or top-dose-only effect, or another doubt; inactive means no such curve, though single readings can be large; an effect the other way counts as inactive or inconclusive. On the % scale 0 is the no-effect control and ±100 the full control effect.

SMILES	HCV inhibitor	FMDV inh	HCMV antiviral	Marburg entry inh	Giardia FBPA inh	Lassa entry inh
COc1ccc(N=c2scc(-c3ccc(S(=O)(=O)N4CCOCC4)cc3)n2CCCO)cc1	u	x	x	x	-12%	x
CCN(C(=O)CSc1nc(C)nc2sc(C)c(C)c12)c1ccc(F)cc1	6%	u	16	x	x	x
COc1cccc(/C=N/Nc2ccccc2C(=O)O)c1O	16%	8%	-80*	x	5%	x
CC(=O)c1c(C)[nH]c(C(=O)OCC(=O)Nc2cc(Cl)ccc2[N+](=O)[O-])c1C	10µM*	28µM*	100	-2%	-16%	x
CC(=O)Nc1ccc(S(=O)(=O)Nc2ccc(Cc3ccncc3)cc2)cc1	-18%	-12%	u	u	8%	u
COC(=O)c1ccc(CN2CCOc3ccc(C(O)c4cccnc4)cc3C2)cc1 (centres undefined)	x	-26%	x	x	x	x
CCCCn1c2ccc(F)cc2c2nnc(SCCN(CC)CC)nc21	x	-16%	u	u	x	u
O=C(N1CCN(c2ccccc2)CC1)C12CC3CC(CC(C3)C1)C2	7%	u	u	-5%	5%	-2%
Cc1ccc(F)cc1C(=O)Nc1ccn2ccnc2n1	x	x	2	x	x	x
CN(c1ccccc1)S(=O)(=O)c1cccc(NC(=O)c2nn(C)c(=O)c3ccccc23)c1	4.5µM*	u	-25	x	x	x
CC(=O)OC[C@H]1O[C@H](CCON=C(C)CCC(=O)OC[C@H]2O[C@H](C#Cc3ccccc3)C=C[C@H]2Oc2ccc(C)cc2)C=C[C@H]1OC(C)=O	x	x	x	21%[14.2 µM]	x	x
Cc1cccc(-c2nc3c(NCc4cccc(N(C)C)c4)nccc3[nH]2)c1	x	x	14	x	x	x
CCOc1ccc(OCc2ccc(C(=O)NCc3ccncc3)o2)cc1	7.1µM*	x	2	0%	5%	22%
CCOC(=O)c1cccc(NC2c3ccccc3C(=O)N2Cc2ccco2)c1 (centres undefined)	u	13µM*	-31	x	12%	x
COc1cccc(C2=Nn3c(nnc3-c3cc(OC)cc(OC)c3)SC2)c1	x	x	x	x	-5%	x
COc1ccc(C2CC(c3cccs3)=NN2C(=O)c2ccc(Br)o2)cc1 (centres undefined)	10µM*	-5%	u	u	-9%	8%
Cc1ccc(NS(=O)(=O)c2cccc(C(=O)NC3CCN(Cc4ccccc4)CC3)c2)c(C)c1	14µM*	u	-40	x	x	x
Cc1cc(=O)[nH]c(N=N/C(=N/Nc2ccc(O)cc2)c2ccccc2)n1	6%	-23%	68	u	u	20µM*
COc1ccccc1CNC(=O)C1CCCN(c2nnc(-n3c(C)ccc3C)s2)C1 (centres undefined)	x	-11%	-24	-25%[46.1 µM]	x	-16%[46.1 µM]
COc1ccc2nc(C)cc(N3CCC(C(N)=O)CC3)c2c1	7%	-5%	u	-2%[46.1 µM]	-1%	-3%
CCc1ccc(NC(=O)c2ccc3c(=O)n4c(nc3c2)CCCCC4)cc1	10µM*	-33%	-38	x	0%	x
CCCCc1c(-c2cccc(F)c2)ncn1CCc1ccccc1OC	x	25µM*	-61*	x	x	x
O=C(Nc1ccncc1)C1COc2ccccc2O1 (centres undefined)	4%	-4%	-25	-1%	2%	18%
CCN1C(=O)[C@@H]2[C@H](C1=O)[C@@H]1C[C@H]3C(=O)N(CC)C(=O)[C@H]3[C@@H]3C1=C(C(=O)N1C(=O)O/C(=N\CC4CC4)[C@]31C)[C@@H]2C	x	x	x	x	8%	x
Cc1ccc(S(=O)(=O)N2CCN(c3ncnc4sccc34)CC2)cc1C	11µM*	11µM*	-72*	u	x	u
SMILES	HCV inhibitor	FMDV inh	HCMV antiviral	Marburg entry inh	Giardia FBPA inh	Lassa entry inh
Cc1cccc(CNC(=O)c2ccc(NC(=O)N3CCSc4ccccc43)cc2)c1	x	-22%	8	13%[46.1 µM]	x	-13%[46.1 µM]
Cc1ccc(C)c(NS(=O)(=O)c2ccc3c(c2)n(C)c(=O)n3C)c1	x	44%	11	x	x	23%[46.1 µM]
CCOc1ccc(C(=O)N/N=C/c2ccc(SC)cc2)cc1	10%	-16%	-33	7%	2%	2.8µM*
O=C1c2ccccc2CC[C@H]1CNCCc1ccc(O)cc1	x	-6%	x	x	1%	x
Cc1ccc(-c2csc(NC(=O)COC(=O)c3cccc(S(=O)(=O)N4CCOCC4)c3)n2)cc1	-7%	-6%	104	u	-9%	-24%
CC(=O)Nc1ccc(OCC(O)Cn2c3ccccc3c3ccccc32)cc1 (centres undefined)	u	-16%	-23	u	-2%	-5%
COc1ccc(OC)c(-c2nc(C(=O)NC3CCN(Cc4ccccc4)CC3)cc3c2[nH]c2ccccc23)c1	6.3µM*	u	25	x	0%	x
Cc1cccc(-c2nc3c4ccccc4nc(N4CCN(c5cc(C)ccc5C)CC4)n3n2)c1	x	11%	130	3%[46.1 µM]	x	x
CCCCOc1ccc(CSCCN=C(N)N)cc1	u	-12%	-62*	u	1%	u
COc1ccc(C(=O)Nc2ccc(Nc3ccccc3)cc2)cc1OC	-25%	-7%	1	x	-4%	x
CC1(C)Cc2nc3sc4c(OCc5ccccc5)ncnc4c3cc2CO1	6%	u	-8	15%	5%	0%
Cc1ccc2c(c1)c(=O)c1ccccc1n2CCCC(=O)Nc1ccc(C)c(C)c1	x	u	-61*	x	x	u
CC[C@H]1OC(=O)C[C@@H](O)[C@H](C)[C@@H](O[C@@H]2O[C@H](C)[C@@H](O)[C@H](N(C)C)[C@H]2O)[C@@H](CCN2C[C@H](C)C[C@H](C)C2)C[C@@H](C)C(=O)/C=C/C(C)=C/[C@@H]1CO[C@@H]1O[C@H](C)[C@@H](O)[C@@H](OC)[C@H]1OC	x	-12%	x	x	x	x
Cc1ccc(-c2nc3ccccc3[nH]2)cc1NC(=O)c1ccc2c(c1)OCO2	11µM*	1%	-9	5%	1%	u
O=C(CN1C(=O)COc2ccccc21)NCCN1CCOCC1	4%	5%	-75*	-2%[46.1 µM]	x	16%
O=S(=O)(c1ccc2c(c1)OCCO2)N1CCN(c2ncnc3sccc23)CC1	1µM*	u	-91*	u	2%	u
CN(C)c1nc(-c2ccc3c(c2)OCO3)nc2ccccc12	x	15%	x	x	-17%	x
